# The supplement of paper PMC11732987, “Enantioselective OTUD7B fragment discovery through chemoproteomics screening and high-throughput optimisation” (Communications Chemistry, 2025)
# A number with no mark means an inactive call.
# Assays:
# Test in all cases: log2 ratio of Biotin-Ahx-Ub-VS probe labelling (fragment/DMSO); higher = less target engagement (more negative = stronger competition), active = hit call of the paper (q ≤ 0.05, log2 ratio ≤ -1)
# Conditions in all cases: compound concentration: 200 uM; treatment time: 3 h
# [1] = biological target: T1, OTUD6B (UniProt Q8N6M0)
# T1 sequence (whole entry): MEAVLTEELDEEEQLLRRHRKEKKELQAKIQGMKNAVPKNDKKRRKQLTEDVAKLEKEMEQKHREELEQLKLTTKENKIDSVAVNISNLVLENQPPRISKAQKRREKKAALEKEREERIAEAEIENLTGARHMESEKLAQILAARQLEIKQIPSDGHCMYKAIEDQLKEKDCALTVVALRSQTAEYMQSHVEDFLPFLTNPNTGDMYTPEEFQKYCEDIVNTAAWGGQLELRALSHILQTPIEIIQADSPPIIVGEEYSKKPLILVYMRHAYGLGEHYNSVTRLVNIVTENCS
# Outline: (§1)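 Average log2 ratios of fragment over vehicle were obtained by unpaired t-test from global-median-normalised Spectronaut label-free quantities. Proteins with ≥2 unique peptides were included. HEK293T lysate (495 µg per sample) was treated in triplicate with fragment at 200 µM or vehicle for 3 h, then with Biotin-Ahx-Ub-VS at 0.5 µM final for 1 h, and labelled DUBs were NeutrAvidin-enriched and run by diaPASEF LC-MS/MS.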
# [2] = biological target: T2, OTUD7B (UniProt Q6GQQ9)
# T2 sequence (whole entry): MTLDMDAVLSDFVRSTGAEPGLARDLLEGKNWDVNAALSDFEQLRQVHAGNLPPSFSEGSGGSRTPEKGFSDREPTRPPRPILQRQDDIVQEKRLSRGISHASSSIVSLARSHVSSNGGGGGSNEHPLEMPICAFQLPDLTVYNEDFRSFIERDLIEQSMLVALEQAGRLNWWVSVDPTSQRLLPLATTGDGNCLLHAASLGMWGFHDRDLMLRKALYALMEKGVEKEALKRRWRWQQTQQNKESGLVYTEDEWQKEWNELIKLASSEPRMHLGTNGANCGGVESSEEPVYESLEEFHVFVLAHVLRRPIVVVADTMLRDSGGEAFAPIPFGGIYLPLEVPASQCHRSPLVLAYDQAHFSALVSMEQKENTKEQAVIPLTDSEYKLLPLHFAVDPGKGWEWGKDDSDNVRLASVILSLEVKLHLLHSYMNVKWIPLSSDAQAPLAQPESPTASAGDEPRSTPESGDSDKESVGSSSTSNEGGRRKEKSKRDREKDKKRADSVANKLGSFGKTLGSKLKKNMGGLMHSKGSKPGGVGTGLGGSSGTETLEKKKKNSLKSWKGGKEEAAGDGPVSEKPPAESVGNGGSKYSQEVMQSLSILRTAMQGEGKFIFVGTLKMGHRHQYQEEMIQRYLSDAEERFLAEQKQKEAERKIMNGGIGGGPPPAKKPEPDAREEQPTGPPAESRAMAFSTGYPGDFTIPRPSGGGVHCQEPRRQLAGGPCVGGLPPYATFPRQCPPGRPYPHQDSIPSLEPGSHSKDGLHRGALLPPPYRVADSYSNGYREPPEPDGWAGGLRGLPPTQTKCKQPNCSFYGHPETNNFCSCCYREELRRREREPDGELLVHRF
# Outline: as §1
# [3] = biological target: PRPF8 (UniProt Q6P2Q9)
# Outline: as §1
# [4] = biological target: T3, PSMD7 (UniProt P51665)
# T3 sequence (whole entry): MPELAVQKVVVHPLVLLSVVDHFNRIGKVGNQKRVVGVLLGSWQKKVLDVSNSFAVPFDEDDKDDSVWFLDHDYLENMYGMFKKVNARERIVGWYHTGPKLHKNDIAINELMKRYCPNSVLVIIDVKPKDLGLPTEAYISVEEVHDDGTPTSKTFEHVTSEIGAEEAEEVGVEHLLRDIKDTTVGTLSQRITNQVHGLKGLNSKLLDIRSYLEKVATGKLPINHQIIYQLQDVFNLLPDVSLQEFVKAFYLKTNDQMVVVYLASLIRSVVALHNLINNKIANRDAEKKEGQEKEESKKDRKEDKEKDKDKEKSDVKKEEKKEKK
# Outline: as §1
# [5] = biological target: UCHL1 (UniProt P09936)
# Outline: as §1
# [6] = biological target: T4, UCHL3 (UniProt P15374)
# T4 sequence (whole entry): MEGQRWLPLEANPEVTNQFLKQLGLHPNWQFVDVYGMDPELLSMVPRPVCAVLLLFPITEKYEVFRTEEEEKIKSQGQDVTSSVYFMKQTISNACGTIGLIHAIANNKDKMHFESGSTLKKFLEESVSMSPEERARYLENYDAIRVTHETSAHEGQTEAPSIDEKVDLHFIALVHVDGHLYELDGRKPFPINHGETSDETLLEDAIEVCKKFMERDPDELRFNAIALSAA
# Outline: as §1
# [7] = biological target: T5, UCHL5 (UniProt Q9Y5K5)
# T5 sequence (whole entry): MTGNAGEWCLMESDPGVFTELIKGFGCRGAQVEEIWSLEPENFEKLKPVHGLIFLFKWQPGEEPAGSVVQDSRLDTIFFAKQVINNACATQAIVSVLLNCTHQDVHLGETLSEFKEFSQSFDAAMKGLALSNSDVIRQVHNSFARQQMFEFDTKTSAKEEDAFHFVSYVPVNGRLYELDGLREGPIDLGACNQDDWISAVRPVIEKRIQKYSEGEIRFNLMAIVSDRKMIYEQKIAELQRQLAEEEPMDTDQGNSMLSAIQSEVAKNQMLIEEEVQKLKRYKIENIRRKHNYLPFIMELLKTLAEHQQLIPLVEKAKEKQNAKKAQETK
# Outline: as §1
# [8] = biological target: USP10 (UniProt Q14694)
# Outline: as §1
# [9] = biological target: T6, USP15 (UniProt Q9Y4E8)
# T6 sequence (whole entry): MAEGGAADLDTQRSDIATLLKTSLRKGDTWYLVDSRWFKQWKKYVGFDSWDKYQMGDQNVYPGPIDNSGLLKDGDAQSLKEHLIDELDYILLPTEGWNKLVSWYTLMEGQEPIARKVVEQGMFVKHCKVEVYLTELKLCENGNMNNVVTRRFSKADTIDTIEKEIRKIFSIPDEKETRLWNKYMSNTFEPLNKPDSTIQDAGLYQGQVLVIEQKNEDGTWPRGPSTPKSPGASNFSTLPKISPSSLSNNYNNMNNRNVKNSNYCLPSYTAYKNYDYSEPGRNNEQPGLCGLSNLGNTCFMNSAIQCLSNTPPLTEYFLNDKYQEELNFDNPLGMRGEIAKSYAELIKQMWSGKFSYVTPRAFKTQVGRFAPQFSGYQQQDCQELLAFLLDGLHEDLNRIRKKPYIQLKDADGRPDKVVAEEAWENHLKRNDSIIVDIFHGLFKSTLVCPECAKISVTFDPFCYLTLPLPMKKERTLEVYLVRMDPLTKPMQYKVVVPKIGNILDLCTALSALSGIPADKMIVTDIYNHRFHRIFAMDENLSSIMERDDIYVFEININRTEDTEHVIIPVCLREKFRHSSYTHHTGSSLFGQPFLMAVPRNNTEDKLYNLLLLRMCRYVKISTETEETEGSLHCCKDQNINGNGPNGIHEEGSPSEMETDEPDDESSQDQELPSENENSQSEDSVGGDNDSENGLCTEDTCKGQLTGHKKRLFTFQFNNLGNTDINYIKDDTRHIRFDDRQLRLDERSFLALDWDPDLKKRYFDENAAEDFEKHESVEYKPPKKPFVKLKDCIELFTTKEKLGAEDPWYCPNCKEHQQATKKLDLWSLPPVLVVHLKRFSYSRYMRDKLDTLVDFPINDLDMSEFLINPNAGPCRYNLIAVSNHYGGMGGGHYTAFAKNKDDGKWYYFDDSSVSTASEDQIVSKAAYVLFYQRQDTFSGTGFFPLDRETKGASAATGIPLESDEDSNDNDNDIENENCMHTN
# Outline: as §1
# [10] = biological target: USP16 (UniProt Q9Y5T5)
# Outline: as §1
# Sequence of UCHL1 (P09936 whole entry, looked up): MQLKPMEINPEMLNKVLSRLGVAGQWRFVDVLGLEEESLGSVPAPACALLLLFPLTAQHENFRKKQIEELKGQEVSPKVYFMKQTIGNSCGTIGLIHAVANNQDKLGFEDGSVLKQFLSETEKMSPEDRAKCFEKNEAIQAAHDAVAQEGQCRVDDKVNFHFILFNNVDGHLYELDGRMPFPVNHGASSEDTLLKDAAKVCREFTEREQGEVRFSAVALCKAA
# Sequence of USP10 (Q14694 whole entry): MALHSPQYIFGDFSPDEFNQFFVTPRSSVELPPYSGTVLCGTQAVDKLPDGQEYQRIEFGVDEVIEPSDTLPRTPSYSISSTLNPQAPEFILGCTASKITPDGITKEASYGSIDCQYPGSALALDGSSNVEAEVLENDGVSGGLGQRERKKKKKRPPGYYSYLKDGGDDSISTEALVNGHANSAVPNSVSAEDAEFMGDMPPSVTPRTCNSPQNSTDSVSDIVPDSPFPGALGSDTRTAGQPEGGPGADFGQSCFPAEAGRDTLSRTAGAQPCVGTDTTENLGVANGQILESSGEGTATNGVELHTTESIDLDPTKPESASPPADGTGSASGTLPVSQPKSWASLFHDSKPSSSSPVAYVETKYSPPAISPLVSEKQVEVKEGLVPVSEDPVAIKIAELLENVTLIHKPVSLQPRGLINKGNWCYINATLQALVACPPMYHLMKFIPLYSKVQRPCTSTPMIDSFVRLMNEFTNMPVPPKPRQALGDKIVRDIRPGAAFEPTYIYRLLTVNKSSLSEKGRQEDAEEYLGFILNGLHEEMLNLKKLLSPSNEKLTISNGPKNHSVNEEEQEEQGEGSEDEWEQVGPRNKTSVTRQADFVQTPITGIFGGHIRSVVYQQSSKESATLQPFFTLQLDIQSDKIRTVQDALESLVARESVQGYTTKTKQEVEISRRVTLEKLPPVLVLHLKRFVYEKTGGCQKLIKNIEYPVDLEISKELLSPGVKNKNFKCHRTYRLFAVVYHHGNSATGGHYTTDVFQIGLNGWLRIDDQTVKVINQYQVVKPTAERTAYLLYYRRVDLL
# Sequence of USP16 (Q9Y5T5 whole entry, looked up): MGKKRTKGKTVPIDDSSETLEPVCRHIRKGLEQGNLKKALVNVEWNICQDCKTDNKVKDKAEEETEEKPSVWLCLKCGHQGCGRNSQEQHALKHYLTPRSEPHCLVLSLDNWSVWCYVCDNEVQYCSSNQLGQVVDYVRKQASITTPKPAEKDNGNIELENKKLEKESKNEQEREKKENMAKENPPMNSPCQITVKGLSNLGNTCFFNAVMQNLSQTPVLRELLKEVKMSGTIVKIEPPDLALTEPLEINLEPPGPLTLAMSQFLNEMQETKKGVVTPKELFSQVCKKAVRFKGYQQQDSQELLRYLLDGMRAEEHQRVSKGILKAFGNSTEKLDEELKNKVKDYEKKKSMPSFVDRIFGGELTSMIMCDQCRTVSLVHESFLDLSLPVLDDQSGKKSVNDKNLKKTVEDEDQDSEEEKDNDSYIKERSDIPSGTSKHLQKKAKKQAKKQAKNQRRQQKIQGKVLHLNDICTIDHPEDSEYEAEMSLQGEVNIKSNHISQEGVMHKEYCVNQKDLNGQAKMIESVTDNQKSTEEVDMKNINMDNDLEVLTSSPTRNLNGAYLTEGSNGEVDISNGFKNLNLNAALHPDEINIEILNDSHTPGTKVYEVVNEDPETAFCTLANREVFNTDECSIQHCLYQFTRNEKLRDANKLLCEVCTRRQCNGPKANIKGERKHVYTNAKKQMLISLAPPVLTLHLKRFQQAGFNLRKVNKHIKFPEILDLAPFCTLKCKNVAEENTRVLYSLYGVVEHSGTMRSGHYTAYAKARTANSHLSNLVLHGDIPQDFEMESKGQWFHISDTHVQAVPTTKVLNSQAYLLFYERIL
SMILES,log2 ratio of Biotin-Ahx-Ub-VS probe labelling [1],log2 ratio of Biotin-Ahx-Ub-VS probe labelling [2],log2 ratio of Biotin-Ahx-Ub-VS probe labelling [3],log2 ratio of Biotin-Ahx-Ub-VS probe labelling [4],log2 ratio of Biotin-Ahx-Ub-VS probe labelling [5],log2 ratio of Biotin-Ahx-Ub-VS probe labelling [6],log2 ratio of Biotin-Ahx-Ub-VS probe labelling [7],log2 ratio of Biotin-Ahx-Ub-VS probe labelling [8],log2 ratio of Biotin-Ahx-Ub-VS probe labelling [9],log2 ratio of Biotin-Ahx-Ub-VS probe labelling [10]
Cc1c(C#N)c(NC(=O)CCl)n(Cc2ccco2)c1C,-0.163,-1.87 (active),0.194,0.0239,-1.43 (active),0.496,-0.133,-0.259,-0.505,-0.818
Cc1nc(CN2CCN(C(=O)CCl)CC2)cs1,-0.238,-0.265,0.211,-0.333,-1.72 (active),-0.051,-0.0894,-0.0627,-0.32,-0.55
N#Cc1ccc(Cl)cc1NC(=O)CCl,-0.0498,-1.73 (active),0.00848,-0.0625,-1.01 (active),0.385,0.0193,-0.153,-0.0346,-0.655
O=C(CCl)N1CC2(CCOCC2)C1,-0.202,-0.345,-0.426,-0.00344,-1.21 (active),0.139,-0.253,-0.483,-0.212,-0.888
Cc1ccc(-c2nnc(C)[nH]2)c(NC(=O)CCl)c1,-0.00419,-0.183,-0.0454,-0.177,-1.14 (active),0.176,-0.152,0.0193,-0.0491,0.114
Cl.O=C(CCl)N1CC(c2ccc(Br)cn2)C1,-0.116,-1.18 (active),0.0941,-0.394,-1.41 (active),-0.211,-0.254,-0.0353,-0.409,-0.253
Cc1ccccc1CN(C)C(=O)CCl,-0.788,-0.98,-0.0478,-0.18,-1.98 (active),-0.483,-1.01 (active),-0.154,-0.803,-0.62
COc1ccc(CN(C)C(=O)CCl)cc1,-0.199,-0.373,0.0533,-0.411,-1.22 (active),0.249,-0.235,-0.213,-0.112,0.163
Cl.O=C(CCl)NCCc1ncc(F)cc1F,-0.346,-0.663,-0.0362,-0.45,-1.7 (active),0.191,-0.376,-0.075,-0.3,-0.0122
O=C(CCl)N[C@H]1CCS(=O)(=O)c2ccccc21,-0.0586,-1.71 (active),0.0359,-0.0772,-1.5 (active),0.351,-0.0806,-0.109,-0.195,-0.601
Cc1nc(CC2CCN(C(=O)CCl)CC2)no1,-0.781,-0.652,-0.314,0.0562,-1.96 (active),-0.269,-0.792,-0.321,-0.77,0.0849
Cc1cccnc1NC(=O)C1CCN(C(=O)CCl)CC1.Cl,-0.127,-0.284,-0.0508,-0.189,-1.33 (active),0.088,-0.328,-0.146,-0.24,0.018
COc1ccc(C2CCCN2C(=O)CCl)c(OC)c1 (stereo not given),-0.302,-0.122,0.164,-0.138,-1.67 (active),-1.75 (active),-0.34,-0.166,-0.424,-0.285
O=C(CCl)NCCc1ccc(F)cc1,0.0481,-0.435,-0.0623,0.0236,-1.09 (active),0.132,-0.0307,-0.0913,-0.0724,0.107
Cc1ncc2c(n1)CCN(C(=O)CCl)C2,-0.152,-0.47,0.0188,0.0625,-0.771,0.268,0.0568,-0.242,-0.636,-0.136
